Most compounds without a hit are left out; they make up all but 1.1% or so of the library.
OPRM1-OPRD1 ag: agonists of OPRM1-OPRD1 heterodimerization, primary screen, cell-based, luminescence; Mu-type opioid receptor (Homo sapiens) + Delta-type opioid receptor (Homo sapiens), …; activation, % at 9.3 µM; cells; 340,000 tested, 0.3% active; in the data active = activation above about 18%;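 note: 0% = vehicle-treated cells and 100% = reference agonist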
HTR5A ag: HTR5A agonists in luminescence cell assay, primary screen, counter-screen for OPRM1-OPRD1 heterodimer agonist project, full-deck HTS | 5-hydroxytryptamine receptor 5A (Homo sapiens), P47898 | cell-based | activation, % at 9.3 µM | 340,000 tested, 0.61% active | AID 504692, 2011; in the data active = activation mostly above about 9.5%, no sharp cut-off; inactive = mostly below about 7.6%;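 note: 0% = cells with vehicle only and 100% = reference agonist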
Target sequence (P47898 whole entry, looked up): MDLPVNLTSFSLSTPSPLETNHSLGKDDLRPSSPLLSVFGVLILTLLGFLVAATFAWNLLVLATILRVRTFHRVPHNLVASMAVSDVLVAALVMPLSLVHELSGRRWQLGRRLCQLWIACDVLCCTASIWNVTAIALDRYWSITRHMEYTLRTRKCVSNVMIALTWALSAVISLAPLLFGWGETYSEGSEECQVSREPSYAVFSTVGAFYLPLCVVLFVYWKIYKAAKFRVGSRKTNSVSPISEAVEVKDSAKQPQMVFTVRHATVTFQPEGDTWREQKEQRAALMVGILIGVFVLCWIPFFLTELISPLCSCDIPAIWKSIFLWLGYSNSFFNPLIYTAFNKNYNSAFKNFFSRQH
HTR5A inv ctr: HTR5A inverse agonists in luminescence cell assay, primary screen, counter-screen for OPRM1-OPRD1 heterodimer inverse agonist project, full-deck HTS. 5-hydroxytryptamine receptor 5A (Homo sapiens), P47898. HTR5A cell line, inverse agonism. inhibition, % at 9.3 µM. 340,000 tested, 0.083% active; in the data active = inhibition mostly above about 23%, no sharp cut-off; inactive = mostly below about 18%;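 note: 0% = cells with DMSO and 100% = no-cell wells with DMSO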
MOR-DOR inv ag: inverse agonists of MOR-DOR heterodimerization, primary screen, cell-based, luminescence; cell-based MOR-DOR heterodimer luminescence, inverse agonism; inhibition, % at 9.3 µM; Mu-type opioid receptor (Homo sapiens) + Delta-type opioid receptor (Homo sapiens), …; 340,000 tested, 0.21% active; in the data active = inhibition above about 22%, passing the limit was not always enough;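 note: 0% = cells with DMSO and 100% = wells without cells with DMSO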
OPRM1-D1 inv cf: inverse agonists of MOR-DOR heterodimerization, confirmation, cell-based, luminescence; shares compounds with MOR-DOR inv ag; cells expressing OPRM1/OPRD1 heterodimer; inhibition, % at 9.3 µM; 580 tested, 20% active; AID 504900, 2011; in the data active = inhibition above about 32%;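 note: 0% = cells with DMSO and 100% = wells lacking cells with DMSO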
HTR5A inv count: HTR5A inverse agonists, counter-screen for OPRM1-OPRD1 inverse agonist project, cell-based, luminescence. shares compounds with MOR-DOR inv ag. HTR5A-expressing cells, inverse agonism. inhibition, % at 9.3 µM. 580 tested, under 10 active. AID 504914, 2011; call rule not given here;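 note: 0% = cells with DMSO and 100% = no-cell wells with DMSO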
Numbers without * were called inactive; i = inactive; . = no result shown.

SMILES	OPRM1-OPRD1 ag	HTR5A ag	HTR5A inv ctr	MOR-DOR inv ag	OPRM1-D1 inv cf	HTR5A inv count
C=CCSc1cc(C)nc2c(-c3ccc(Cl)cc3)c(C)nn12	-5.3	-0.5	37.6	28.3*	-52.0	-2.5
O=S(=O)(Cc1ccccc1)N(O)c1ccccc1	-6.6	-1.9	5.5	42.6*	-11.1	0.4
Cc1cc(C)nc(-n2nc(C)c(C3(O)C(=O)Nc4ccccc43)c2N)n1 (stereo not given)	-3.8	-4.3	11.4	23.5*	-15.3	-3.6
CN1C[C@@H]2[C@@H]3C(=O)N(C)C(=O)[C@@H]3[C@](C)(C1=O)N2C(=O)c1ccc(Cl)c(Cl)c1	-1.2	15.5	-45.4	6.8	.	.
O=C(OCC(=O)c1ccc(Cl)cc1Cl)c1cnccn1	-5.4	-4.0	10.6	40.5*	18.1	1.1
Cc1ccc(S(=O)(=O)N2CCC(C(=O)Nc3cc(C(F)(F)F)ccc3N3CCOCC3)CC2)cc1C	-2.1	-5.3	12.9	10.8	.	.
O=C1Nc2ccccc2/C1=N/c1sc2c(c1C(=O)NCCc1ccccc1)CCCC2	-5.8	2.3	-23.6	33.5*	20.9	14.1
O=C(CNC(=O)c1ccco1)OCC(=O)c1ccc(Cl)cc1Cl	-8.1	-4.3	12.4	44.0*	-19.7	-21.0
CCCN1CCC(=NNc2ccc(C(=O)O)cc2)CC1	-7.7	-0.8	26.4	37.0*	-23.8	-142.5
O=C(C1COc2ccccc2O1)N1CCN(c2ccc(C(F)(F)F)cn2)CC1 (stereo not given)	3.9	12.2	-30.3	-16.9	.	.
CC(=O)NC12CC3CC(C1)CC(C(=O)N1CCN(S(=O)(=O)c4ccccc4[N+](=O)[O-])CC1)(C3)C2	-0.5	-2.6	6.3	1.9	.	.
COc1cc2c(c(OC)c1OC)C(=O)C(=Cc1ccccc1)O2	-1.9	-0.1	0.6	10.1	.	.
Cc1ccc(C(=O)COC(=O)CNC(=O)C(c2ccccc2)c2ccccc2)cc1[N+](=O)[O-]	-11.8	-4.6	16.1	66.3*	41.1*	12.1
CC1Nc2ncnc(N3CCN(c4ccccc4)CC3)c2N(Cc2ccc(Cl)cc2)C1=O (stereo not given)	-9.7	-10.6	28.4	56.7*	33.4*	62.6*
COc1ccc(OC)c(N=C2C(=O)Nc3ccccc32)c1	-8.3	-8.5	22.1	41.5*	44.9*	-2.9
CNC(=S)NNC(=O)c1sc2cc(C(F)(F)F)cnc2c1-c1ccccn1	-5.5	-6.9	17.9	31.1*	4.2	4.0
Cc1c(C(=O)C(=O)N2CCN(Cc3ccc4c(c3)OCO4)CC2)c2ccccc2n1C	-2.2	-1.4	5.5	11.9	.	.
Cc1ccc(C(=O)COC(=O)CCN2C(=O)C3C4CCC(C4)C3C2=O)cc1[N+](=O)[O-] (stereo not given)	-9.9	-6.0	20.7	54.7*	47.7*	20.6
Cc1ccc(Cc2ccccc2C(=O)O)cc1	-3.0	1.3	-4.9	14.6	.	.
O=C(O)c1ccc2nc3c(nc2c1)-c1ccccc1C3=O	-8.8	11.4	21.9	41.5*	45.8*	12.1
CCc1ccc(C(=O)NNc2ccc(Cl)cc2)cc1	-8.0	-6.7	6.2	39.4*	14.2	1.0
CCCc1c(C(=O)NNc2ccc(C)cc2)cnn1-c1ccccc1	-7.8	2.1	-0.9	39.3*	-3.2	-15.7
Cc1cc(NC(=O)CSc2nc3c([nH]c4ccccc43)c(=O)n2-c2ccccc2F)no1	-6.4	-3.1	15.2	34.2*	12.5	14.8
Cn1nnc(NC(=S)NC(=O)c2cccc3c(Cl)cccc23)n1	-5.9	-3.6	14.6	31.4*	-12.7	16.5
O=C(C[n+]1ccccc1)NNc1ccccc1	-5.8	-0.4	-20.7	32.6*	23.6	-16.1
SMILES	OPRM1-OPRD1 ag	HTR5A ag	HTR5A inv ctr	MOR-DOR inv ag	OPRM1-D1 inv cf	HTR5A inv count
CSc1ccc(/C=C2\C(=N)N3N=C(CC(=O)N4CCCCC4)SC3=NC2=O)cc1	-2.7	-1.9	6.9	13.7	.	.
CNS(=O)(=O)c1cccc(C(=O)OCC(=O)c2ccc(S(=O)(=O)N3CCCCC3)cc2)c1	-9.6	-5.1	12.8	52.6*	23.5	17.9
CC(C)(C)c1ccc(NNC(=O)C2CCC2)cc1	-6.7	-3.0	2.1	34.4*	1.6	-16.8
CSCCC1NC(=S)N(Cc2ccccc2)C1=O (stereo not given)	-9.2	-0.6	2.1	41.6*	-299.8	-24.6
CCCc1cc(=O)[nH]c(-n2[nH]c3c(c2=O)CCCC3)n1	-5.3	-8.9	0.1	33.4*	i	2.5
Cc1ccccc1N=C1C(=O)Nc2ccccc21	-10.9	-1.6	6.3	56.3*	-128.4	4.9
Cc1nn(CCC(=O)NNC(=S)Nc2ccc([N+](=O)[O-])cc2)c(C)c1[N+](=O)[O-]	-4.5	0.0	7.9	24.1	.	.
O=C(Cc1ccccc1)NCC(=O)OCC(=O)c1ccc(Cl)c([N+](=O)[O-])c1	-15.0	-9.6	25.9	90.4*	70.2*	18.6
C/C(=N\NS(=O)(=O)c1ccc(Cl)c([N+](=O)[O-])c1)c1cc2ccccc2o1	0.2	3.5	-8.2	-1.1	.	.
CCC(C)c1ccc(O)c(NC(=O)c2cccnc2)c1 (stereo not given)	-0.4	1.4	-22.6	2.7	.	.
COc1ccc(C2Nc3ccccc3C(=O)N2Cc2ccco2)cc1CN1C(=O)c2ccccc2C1=O (stereo not given)	-0.3	2.1	-16.8	1.3	.	.
Cc1noc(C)c1COC(=O)c1ccc(N(C)C)cc1	-0.6	2.5	7.2	3.4	.	.
Cn1c(-c2ccc(F)cc2)cnc1NCc1ccccc1F	-7.4	-0.2	-17.6	37.7*	-9.6	-4.9
COc1ccc(C(=O)OCC(=O)N(C)C2CCS(=O)(=O)C2)cc1S(=O)(=O)N(C)Cc1ccccc1 (stereo not given)	-3.6	-4.3	11.7	18.7	.	.
O=C(Cc1ccccc1)NCCc1c[nH]c2ccccc12	-2.0	-0.1	-1.6	10.4	.	.
COc1cccc(-c2sc3ccc(OC)cc3c2-c2ccc(OCCN3CCCC3)cc2)c1	5.2	7.4	-26.7	-24.8	.	.
CN(C)C(CNC(=O)c1cccs1)c1cccnc1 (stereo not given)	-0.4	1.8	-11.5	2.1	.	.
COc1ccc(CC2(CO)CCN(Cc3nc(C(C)C)cs3)CC2)cc1	0.1	1.6	-4.2	-0.6	.	.
Cc1cccc(C)c1NC(=O)C(NC=O)c1ccc(Cl)cc1 (stereo not given)	-6.6	5.4	-14.0	33.0*	2.8	1.9
Oc1cccc(Nc2c3ccccc3nc3ccccc23)c1	-0.8	2.2	-8.5	4.2	.	.
Cc1ccc(C(=O)COC(=O)CN2C(=O)C3C4C=CC(C4)C3C2=O)cc1[N+](=O)[O-] (stereo not given)	-4.7	-3.9	11.5	37.5*	-69.7	-14.7
Cc1cccc(OCCN2C(=O)C(=O)c3cc(C)ccc32)c1	-5.7	6.3	20.1	29.6*	-6.5	-16.0
COc1ccccc1NS(=O)(=O)c1cc(C(=O)NC2CC(C)(C)NC(C)(C)C2)ccc1Cl	0.0	-1.2	-3.2	0.1	.	.
COc1ccc(C(=O)C2CCCN(C(=O)c3cc(C)nc(C)n3)C2)cc1OC (stereo not given)	-1.5	6.0	-8.4	7.6	.	.
